# Screening data: PubChem, several laboratories
# Shown is part of a subset that was picked to be rich in hits.
# TNAP act DEA: human TNAP activation, intermediate phosphate acceptor; P05186; purified TNAP, CDP-star luminescence, 100 mM DEA, 30 min; active compounds read high; scale: 0 levamisole-inhibited, 1 vehicle-only enzyme; activation factor at 20 µM; 64,000 tested, under 10 active; AID 813;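 active means activation factor of at least 2 at 20 µM, relative to controls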
# Target sequence (P05186 whole entry, looked up): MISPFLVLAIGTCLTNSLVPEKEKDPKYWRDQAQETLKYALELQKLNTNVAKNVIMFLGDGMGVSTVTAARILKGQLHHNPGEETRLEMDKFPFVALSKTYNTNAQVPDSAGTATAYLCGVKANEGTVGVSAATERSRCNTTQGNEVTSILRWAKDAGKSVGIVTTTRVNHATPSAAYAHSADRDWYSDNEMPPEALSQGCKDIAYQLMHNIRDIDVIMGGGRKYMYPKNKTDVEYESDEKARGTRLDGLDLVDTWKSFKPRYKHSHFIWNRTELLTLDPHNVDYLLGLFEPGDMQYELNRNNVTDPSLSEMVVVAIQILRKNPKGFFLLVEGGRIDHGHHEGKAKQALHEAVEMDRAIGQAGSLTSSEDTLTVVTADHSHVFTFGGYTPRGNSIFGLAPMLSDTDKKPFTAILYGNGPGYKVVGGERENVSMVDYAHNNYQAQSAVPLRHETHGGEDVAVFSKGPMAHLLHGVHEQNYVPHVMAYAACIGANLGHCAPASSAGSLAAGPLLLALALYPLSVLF
# HePTP inh: human HePTP phosphatase inhibition. hit rate 0.64% among 110,000. recombinant HePTP phosphatase activity, OD absorbance. inhibition, % at 20 µM. P35236; in the data active means inhibition above about 50%;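 further: plate controls were vehicle for no effect and reference inhibitor for full effect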
# PLAP activator: activates human placental alkaline phosphatase | AID 696 | hit rate 1.2% among 96,000 | activation fold at 20 µM | purified PLAP enzyme, luminescent substrate read-out; active compounds read high; in the data active means activation fold above about 2
# hDAT+cocaine: modulates human dopamine transporter uptake under cocaine; hit rate 1.3% among 110,000; AID 449768; LLC-PK1 hDAT cells, [14C]-dopamine uptake with cocaine IC80; actives deviate in either direction; Q01959; B-score at 10 µM;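 active means Z score or B-score, a plate-position-corrected score, falls beyond the plate's 99.7% confidence bounds, in either direction; inactive means both scores lie inside the 99.7% bounds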;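 further: scored against the spread of the other compound wells on the same plate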
# D1 mod: D1 dopamine receptor (human) allosteric modulation; HEK293 D1, CRE-luciferase, dopamine EC30 potentiation; actives deviate in either direction; B-score at 10 µM; hit rate 5.9% among 58,000; AID 641;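 active means luminescence count or its row- and column-corrected plate score outside the 99.7% band of the plate's sample wells, on either side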
# Calb biofilm kill: kills Candida albicans biofilms; inhibition, % at 6 µM; C. albicans biofilm + clotrimazole, Alamar Blue; hit rate 0.14% among 85,000;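 active means inhibition above 20%; inactive means inhibition below 20%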;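 further: preformed 24 hr biofilms exposed to compound for 48 hr; 0% = biofilm without compound and 100% = blank killed by clotrimazole plus chlorhexidine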
# D1 PAM confirm: confirmation of human D1 dopamine receptor allosteric modulators. shares compounds with D1 mod. HEK293 D1 CRE-luciferase, dopamine EC30 potentiation; active compounds read high. AID 642. luminescence at 10 µM. hit rate 88% among 2,200;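 active means luminescence in either of two replicates above the same-plate mean plus 3 SD of the low-dose dopamine control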
# D1 no dopamine: secondary test of D1 modulators: activity without dopamine; shares compounds with D1 mod; hit rate 0.8% among 1,900; luminescence at 10 µM; HEK293 D1 CRE-luciferase, luminescence, no dopamine; active compounds read high; in the data active means luminescence above about 3900
# Isoprot counter: counter-screen for D1 modulators: isoproterenol response in HEK293 cells | shares compounds with D1 mod | HEK293 D1 CRE-luciferase, isoproterenol EC30 counter-screen; active compounds read high | luminescence at 10 µM | hit rate 63% among 2,200 | AID 647;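 active means luminescence in either replicate above plate mean of wells with a partly effective reference agonist dose plus 3 SD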;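 further: isoproterenol raises cAMP through native beta-adrenoceptor Gs so signal bypasses D1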
# * marks the source's active call; other numbers are inactive results; . = no result shown.
SMILES,TNAP act DEA,HePTP inh,PLAP activator,hDAT+cocaine,D1 mod,Calb biofilm kill,D1 PAM confirm,D1 no dopamine,Isoprot counter
Cc1cc2nc(-c3ccc(NC(=O)C(C)C)cc3)oc2cc1C,0.9,-1,0.9,.,5.8*,.,3212,1136,1808
CCOc1ccc(C2CC(c3cccc(C)c3)n3nc(N)nc3N2)cc1 (stereo not drawn),0.5,0,1.3,0.72,5*,3,10456*,.,2684*
CC(C)c1ccc(N2C(=O)NC(=O)/C(=C/c3ccc(F)cc3)C2=O)cc1,.,-2,.,.,.,.,.,.,.
CC1=C(C#N)c2nc(N)c(C#N)c(C)c2/C1=C\c1ccc(-c2ccc(Cl)cc2)o1,.,-2,.,.,.,.,.,.,.
CCOc1ccccc1NC(=O)C1C2C=CC(O2)C1C(=O)O (stereo not drawn),0.9,1,1.4,-0.36,4.8*,4,5564,1628,2552
NC1=NC(c2ccc(Cl)cc2)n2c(nc3ccccc32)N1 (stereo not drawn),1.3,8,1.7,1.7,9.1*,.,11876*,1532,4456
CC(=O)C(C)Oc1ccc2c3c(c(=O)oc2c1)CCCC3 (stereo not drawn),0.9,9,0.9,0.83,7.8*,3,8432*,.,3280*
COC(=O)c1ccc(CN2CCN(CCN3C(=O)c4cccc5cccc(c45)C3=O)CC2)cc1,.,4,.,.,.,.,.,.,.
CCn1c(SCC(=O)Nc2cc(C)on2)nc2c(c1=O)SC(C)C2 (stereo not drawn),.,.,0.8,-1.1,6.2*,3,6212*,1608,2292
N#Cc1nc(-c2ccc(F)cc2)oc1NCc1ccccc1,1,-3,0.9,0.031,5.7*,0,8092*,1668,2912
CC(=O)Nc1ccc(S(=O)(=O)Nc2cc(C)ccc2C)cc1,.,-20,.,.,.,.,.,.,.
CC(C)(C)CN1C(N)=NC[C@H]1Cc1ccc(O)cc1,.,.,.,0.89,.,.,.,.,.
COc1ccc(C2CC(=O)Nc3ccccc3S2(=O)=O)cc1OC (stereo not drawn),1,11,1.1,-0.84,2.9*,6,9916*,1608,2252
O=C(O)c1nn(-c2ccccc2)nc1-c1nn(-c2ccccc2)nc1C(=O)O,1,6,1.1,-1.1,0.2,5,.,.,.
O=C1OC(c2cccc(Cl)c2)=N/C1=C\c1ccccc1[N+](=O)[O-],.,8,.,.,.,.,.,.,.
Cn1c(=O)[nH]c(=O)c2c1nc(Br)n2CCCSc1nc2ccccc2o1,0.9,5,1,-0.74,6.7*,3,10016*,1580,3492*
Cc1cc(C)n(-c2nc(NCCC(C)C)c3c4c(sc3n2)COC(C)(C)C4)n1,.,.,2.9*,.,.,-1,.,.,.
OC1CCN(c2c3c(nc4cc(-c5cccc(F)c5)nn24)CCCC3)CC1,0.9,12,1.5,1.3,7.4*,4,17644*,1772,4964*
Cc1ccc(-c2nc3sc4c(c3c(=O)[nH]2)CCCC4)cc1,.,-1,.,.,.,.,.,.,.
CCCc1cc(Nc2cccc(OCC)c2)n2ncnc2n1,1,2,2*,0.2,3.2*,5,11224*,1788,3284*
C=CCOc1ccc(/C=C2\C(=O)NC(=S)N(c3ccccc3)C2=O)cc1OC,.,7,.,.,.,.,.,.,.
Cc1[nH]n(-c2ccccc2)c(=O)c1S(=O)(=O)c1ccccc1,0.9,-5,1.2,-1.1,4.1*,8,11060*,1692,3124
COc1ccc(CN/C(C)=C(/C#N)C(N)=O)cc1OC,0.9,10,0.9,-0.23,3.5*,-6,7928*,.,2684*
CCCc1[nH]nc2c1C(C1CCCCC1)C(C#N)=C(N)O2 (stereo not drawn),0.8,3,1.1,-0.28,0.27,13,.,.,.
CSc1nnc(-c2ccco2)c(-c2ccco2)n1,0.8,15,1.2,-2.3,4.2*,-3,10584*,.,3436*
SMILES,TNAP act DEA,HePTP inh,PLAP activator,hDAT+cocaine,D1 mod,Calb biofilm kill,D1 PAM confirm,D1 no dopamine,Isoprot counter
CC(C)Nc1nc(SCC(=O)Nc2ccccc2)nc(N2CCOCC2)n1,1,6,0.8,0.012,14*,9,20560*,1624,5156*
Cc1cccc(OCCN2CCOCC2)c1,.,13,.,.,.,.,.,.,.
CCOC(=O)c1c(C)c(C(=O)NCc2ccc3c(c2)OCO3)c(C)n1C,1,5,0.8,0.11,4.3*,8,5908*,1544,2440
Cc1cc(OCCOc2ncnc3ccccc23)ccc1Cl,.,-8,.,.,.,.,.,.,.
CN(C)c1ccc(NC(=O)CCC2CCCCC2)cc1,.,0,.,.,.,.,.,.,.
N#Cc1c2n(c3c(=O)n(Cc4ccc(Cl)cc4)cnc13)CCCCC2,0.9,2,1.5,1.3,11*,-3,13432*,1956,4660*
CCN1C(=O)/C(=C\c2ccc(C)cc2)C(C(=O)OC)=C1C,.,8,.,.,.,.,.,.,.
COc1ccc(OC)c2c1sc(=NC(=O)c1ccco1)n2C,0.9,6,0.8,1.1,3.2*,6,13568*,1564,3444*
COC(=O)CN(c1ccc(OC)cc1)S(=O)(=O)c1ccc(OC)c(OC)c1,1,-8,1.4,0.36,3*,10,10376*,1508,3068*
Nc1nc2n(n1)C(c1cccc(Br)c1)CC(c1ccccc1)N2 (stereo not drawn),0.9,14,1,1.1,37*,-2,18056*,1512,4120*
COc1ccc(-c2nnn(CC(=O)N(C3CCCC3)C(C)C(=O)NC3CCCC3)n2)cc1OC (stereo not drawn),0.9,-2,1.7,1.4,3.6*,5,6476*,.,2588
COc1ccc(-c2ccc(SCC(=O)Nc3cc(C)on3)nn2)cc1OC,0.9,-2,1,-0.39,5.8*,5,23296*,1724,3844*
COc1ccc(C(=O)Nc2nc(C)c(C(C)=O)s2)cc1,.,-1,.,.,.,.,.,.,.
CC(=O)n1cc([C@H]2C=C(C(=O)N3CCN(Cc4ccc5c(c4)OCO5)CC3)O[C@@H](OCCCCO)C2)c2ccccc21,.,.,.,2.5*,.,.,.,.,.
Oc1cccc(C=Nc2ccccc2)c1O,.,13,.,.,.,.,.,.,.
Cc1c(C#N)c(=O)ncn1-c1ccc(Br)cc1,.,3,.,.,.,.,.,.,.
COc1ccc(S(=O)(=O)N(CC(=O)Nc2cccc3ccccc23)c2ccc(C)cc2)cc1OC,.,-7,.,.,.,.,.,.,.
CCCCC(=O)Nc1ccc(Br)cn1,.,.,0.9,0.33,.,5,.,.,.
